Potency and activity change, negative = inhibition data for 90 compounds are collected here from PubChem BioAssay AID624417 (National Center for Advancing Translational Sciences (NCATS), 2012).

The campaign covered roughly 410,000 compounds. About 6,400 (1.6%) were called active. A call without a number means that no potency is given here. Another 20% or so got no clear call; they are omitted. The sample holds actives, similar compounds and a random draw of the others, so the mix is not that of the screen. Unmarked numbers belong to inactive results. The call rests on the fitted dose curve; in most records, active means well fitted inhibition curve with a large enough effect; inconclusive means small, poorly fitted or top-dose-only effect; inactive means no such curve, though single readings can be large or run the other way.
Potency means the concentration at half of the fitted maximal effect.

The target in this assay is Glucagon-like peptide 1 receptor (Homo sapiens) (UniProt P43220). As to the kind of experiment: qHTS of GLP-1 Receptor Inverse Agonists (Inhibition Mode). Further: nearly all actives have a fitted effect of over 55% in size. Conditions: HEK293 GLP-1R CRE-luciferase, luminescence, 24 h, GLP-1R form is constitutively active; series mostly up to 38.3 µM. A digest of the protocol: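 HEK293 cells stably co-expressing a cAMP-responsive luciferase reporter and constitutively active GLP-1R were seeded, incubated 12 h, then exposed to compounds for 24 h at 37 C. Luminescence was read 12 min after detection reagent; inverse agonists lower signal.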
Chain of Glucagon-like peptide 1 receptor (Homo sapiens) (P43220 whole entry, looked up): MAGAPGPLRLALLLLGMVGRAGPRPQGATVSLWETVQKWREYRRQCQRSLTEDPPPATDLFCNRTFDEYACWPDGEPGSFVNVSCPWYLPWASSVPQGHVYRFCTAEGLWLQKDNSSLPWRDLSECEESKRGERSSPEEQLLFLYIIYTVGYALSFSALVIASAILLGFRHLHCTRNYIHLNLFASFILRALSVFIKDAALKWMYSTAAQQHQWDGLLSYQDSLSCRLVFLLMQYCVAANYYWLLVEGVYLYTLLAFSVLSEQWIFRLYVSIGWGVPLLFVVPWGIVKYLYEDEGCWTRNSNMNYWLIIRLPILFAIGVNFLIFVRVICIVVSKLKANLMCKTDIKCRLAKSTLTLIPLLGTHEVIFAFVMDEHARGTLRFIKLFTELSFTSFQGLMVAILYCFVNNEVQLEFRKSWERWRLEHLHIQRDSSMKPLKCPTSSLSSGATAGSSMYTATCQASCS
Background: qHTS replaces the single test concentration by a dilution series.
With `O=C(O)c1ccccc1Cc1ccc(F)c2ccccc12`, the Potency result was “inactive”.
On the same count and under the same terms, the same measure for `O=C(NCc1ccccc1)C(c1ccc(F)cc1)N1CCN(C(=O)C2CCCO2)CC1` (stereo not given): “inactive”; for `Cc1cccn2c(=O)c3cc(C(=O)NCCN4CCOCC4)c(=N)n(Cc4cccnc4)c3nc12`: 3.98 µM (active); for `COc1cc(Nc2nc(-c3ccc(OC)c(OC)c3)nc3ccccc23)cc(OC)c1`: 11.2 µM (active).
For the compound `CCCCCCSc1ccc([C@@H]2[C@H]3C(=O)N(CC)C(=O)[C@H]3[C@]3(C(=O)OC)CCCCN23)cc1`, the Potency result is “inactive”.
In the case of `c1ccc(-c2nnc(N3CCOCC3)c3ccccc23)cc1`, the Potency result is “inactive”.
Consider `CN1OC[C@@H]2CN(S(=O)(=O)c3cccc(C(F)(F)F)c3)[C@H](c3ccc(-c4cc5ccccc5o4)cc3)C[C@@H]21`, for which the Potency result is “inactive”.
Still for that read-out and setting: the same measure for `Cc1csc(SCC(=O)Nc2ccc(C)c(S(=O)(=O)N(C)C)c2)n1`: “inactive”; for `CCC1=Nc2cc(C(=O)NCC(C)c3ccccc3)ccc2Sc2ccc(C)cc21` (stereo not given): 5.01 µM (active); for `O=S(=O)(c1ccc2ccccc2c1)N1CCN(S(=O)(=O)N2CCOCC2)CC1`: “inactive”.
The same measure, in the same setting: the same measure for `Cc1ccc(C(=O)N[C@H](C(=O)N2CCN(c3ncccn3)CC2)C(C)C)cc1`: “inactive”; for `CCOC(=O)C1(CCOC)CCN(Cc2ccc(C(=O)OC)cc2)CC1`: “inactive”; for `C[C@@H]1CN([C@H](C)CO)C(=O)CCCn2nncc2CO[C@@H]1CN(C)S(=O)(=O)c1cccc(C#N)c1`: “inactive”.
Turning to `Cc1ccccc1-c1nc(CS(=O)(=O)CC(=O)NC(C)c2ccccc2)c(C)o1` (stereo not given), the Potency is 4.47 µM (active).
Turning to `Nc1ncnc2c1ncn2[C@@H]1O[C@H](C(=O)NS(=O)(=O)c2c(Cl)nc3sccn23)[C@@H](O)[C@H]1O`, the Potency entry is “inactive”.
Still for that read-out and setting: the same measure for `C=CCC[C@H](Cc1ccc(F)cc1)C(=O)OC[C@@H](NC(=O)[C@@H](CC=C)CC(=O)N[C@H](CO)Cc1ccccc1)C(C)(C)C`: 7.94 µM (active); for `C=C1C(=O)[C@]23C[C@H]1CCC2[C@@]1(C)C(C[C@@H]3O)[C@](C)(C(=O)O)CC[C@@H]1O` (stereo not given in full): “inactive”; for `C[C@H]1CN([C@@H](C)CO)C(=O)CCCn2cc(nn2)CO[C@@H]1CN(C)S(=O)(=O)c1ccccc1C#N`: “inactive”.
On to `O=C1OCCOC2CCCc3oc(-c4ccccc4)c1c32` (stereo not given), for which the Potency result is “inactive”.
On the same count and under the same terms, the same measure for `C/C(=N\NC(=O)C(N)=O)c1ccc2c(c1)OCCO2`: “inactive”; for `Cc1cccc(N2CCN(C(=O)c3cccc(N4C(=O)C5C6C=CC(C6)C5C4=O)c3)CC2)c1C` (stereo not given): “inactive”.
On to `COC(=O)C[C@H]1C[C@@H]2c3cc(N(C)C)ccc3O[C@@H]2[C@H](CO)O1`, for which the Potency result was “inactive”.
The same measure, in the same setting: under `Cc1ccc(Nc2c(-c3ccc(Cl)cc3)nc3sccn23)c(C)c1` stands 14.1 µM (active); under `COc1cccc(CN2CCC(C(=O)NC(c3ccc4c(c3)OCO4)c3ccccn3)CC2)c1` (stereo not given), “inactive”.
As to `O=[N+]([O-])c1ccc(N2CCN(CC(O)COc3ccccc3)CC2)cc1` (stereo not given), the Potency result was “inactive”.
On the same count and under the same terms, the same measure for `CCc1ccccc1NC(=S)N(CCN1CCCCCC1)Cc1ccco1`: “inactive”.
On to `CC(=O)Nc1ccc(C=Cc2ccc([N+](=O)[O-])cc2)cc1`, for which the Potency result was “inactive”.
Still for that read-out and setting: the same measure for `O=C(COC(=O)c1cccc(Cl)c1Cl)NC1CCCCCC1`: “inactive”; for `CCc1nc2ccc(C(=O)N(C)Cc3ccco3)cn2c1N(C)C(=O)Cc1ccccc1`: “inactive”.
Still for that read-out and setting: under `Cc1ccc(NC(=O)Cc2ccc(NC(=O)N3CCCCc4ccccc43)cc2)cc1` stands 7.94 µM (active); under `CCc1nc2c(=O)[nH]cnc2o1`, “inactive”.
As to `C[C@H](CO)N1C[C@H](C)[C@@H](CN(C)C(=O)c2cnccn2)Oc2ncc(Br)cc2C1=O`, the Potency result is “inactive”.
Still for that read-out and setting: under `CN(C)CCNC(=O)c1ccc(Cl)c2cc3ccccc3nc12` stands 7.08 µM (active).
Consider `CC1=NN(C(=O)Cc2ccc(C)cc2)C(O)(c2cccnc2)C1` (stereo not given), for which the Potency result is “inactive”.
As for `CC(C)(C)OC(=O)N1CCN(C(=O)c2[nH]c(C(F)(F)F)nc2-c2ccccc2)CC1`, the Potency entry is “inactive”.
As to `COC(=O)[C@]12CCCCC=C1N(Cc1ccco1)C(=O)[C@H](CC(=O)NCCCCc1ccccc1)C2`, the Potency entry was “inactive”.
`COc1ccc(C(=O)O)cc1S(=O)(=O)NC1CCN(Cc2ccccc2)CC1`: the Potency entry is “inactive”.
Still for that read-out and setting: under `O=C(O)C1CCCN1c1nc(Cl)ccc1[N+](=O)[O-]` (stereo not given) stands “inactive”.
With `Cn1c(C(=O)NCCCN2CCN(c3cccc(Cl)c3)CC2)cc2c(=O)n(C)c3ccccc3c21`, the Potency result was “inactive”.
On the same count and under the same terms, under `COc1ccc(NC(=O)CSc2nnnn2-c2cccc(OC)c2)cc1` stands “inactive”.
As to `CC1CCCCN1S(=O)(=O)c1ccc(S(=O)(=O)N(CC(=O)Nc2ccccc2)Cc2cccs2)cc1` (stereo not given), the Potency is 11.2 µM (active).
Same read-out and setting: under `Cc1nc(N2CCN(c3ccccn3)CC2)c2c(C)c(C(=O)Nc3ccc(F)cc3)sc2n1` stands “inactive”; under `COc1ccc(C(O)c2nc(-c3ccc4c(c3)OCO4)cs2)cc1` (stereo not given), “inactive”; under `O=C(NNc1cc(Cl)cc(Cl)c1)c1c(F)cccc1Cl`, 10 µM (active).
For `CCc1cccc(CC)c1N1C(=O)CC(Sc2ccccc2N)C1=O` (stereo not given), the Potency result was “inactive”.
Same read-out and setting: under `CN(C)CCCn1c(SCCN2C(=O)c3ccccc3C2=O)nc2ccccc2c1=O` stands “inactive”.
The same measure, in the same setting: the same measure for `CCOc1cccc(/C=C/c2ccc3ccccc3n2)c1OC(C)=O`: 10 µM (active).
The same measure, in the same setting: under `CC(C)n1c(SCC(=O)Nc2ccccc2N2CCCCC2)nc2c1c(=O)n(C)c(=O)n2C` stands “inactive”; under `COC(=O)c1ccc2nc(-c3cccc(Br)c3)c(Cc3ccccc3C(F)(F)F)n2c1`, “inactive”.
In the case of `NS(=O)(=O)c1cccc(NC(=O)CSc2nc3ccccc3n2-c2ccccc2)c1`, the activity change, negative = inhibition was 33.1% [at 7.66 µM].
For the compound `OC[C@@H]1CN(C2CCCC2)C[C@H](n2cnc3c(NC4CCC4)ncnc32)O1`, the Potency entry is “inactive”.
As to `Clc1ccccc1Nc1nc(NCc2cccs2)nc2ccsc12`, the Potency entry is “inactive”.
Take `Cc1cc(N)n(-c2ccc(S(=O)(=O)N3CCCC3)cc2[N+](=O)[O-])n1`: the Potency result is “inactive”.
Still for that read-out and setting: the same measure for `COC(=O)C[C@@H]1C=C[C@@H](NS(=O)(=O)c2cccc(OC)c2)[C@@H](CO)O1`: “inactive”.
The same measure, in the same setting: the same measure for `COc1ccc(-c2nc(CCNC(=O)c3ccc(Br)o3)cs2)cc1`: “inactive”; for `Cn1c(S(=O)(=O)O)nc2ccccc21`: “inactive”.
`O=C(c1[nH]ncc1-c1ccc(Cl)cc1)C1CO1` (stereo not given): the Potency is 11.2 µM (active).
Same read-out and setting: under `Cc1[nH]c2ccccc2c1C(=O)C(=O)NCc1nnnn1-c1cccc(F)c1` stands “inactive”; under `O=C(NCc1ccccc1)c1ccc(S(=O)(=O)Nc2cccc(C(F)(F)F)c2)cc1`, 10 µM (active); under `CCOC(=O)[C@]12CCC=C1N(Cc1ccco1)C(=O)[C@H](CC(=O)N1CCSCC1)C2`, “inactive”.
The same measure, in the same setting: the same measure for `CN(Cc1ccccc1)C(=O)CCC1CCN(C(=O)c2ccco2)CC1`: “inactive”; for `O=C(NCc1nnnn1-c1ccc(Cl)cc1)c1ccc([N+](=O)[O-])o1`: “inactive”.
Same read-out and setting: under `COc1ccc(Cl)cc1-n1c(C)cc(C(=O)OCC(=O)N2CC(=O)Nc3ccccc32)c1C` stands 10 µM (active); under `O=C(NNc1ccccc1Cl)C(O)(c1cccc(C(F)(F)F)c1)c1cccc(C(F)(F)F)c1`, 3.98 µM (active).
For `COC(=O)c1ccc2nc(-c3ccccc3)c(Cc3ccc(OC)cc3C)n2c1`, the Potency result was “inactive”.
On the same count and under the same terms, the same measure for `COc1ccc(S(=O)(=O)NC(=O)C2(C)CCN2C(=O)c2ccccc2CCc2ccccc2)cc1` (stereo not given): “inactive”; for `Cc1ccccc1NC(=S)N(CCCN1CCOCC1)Cc1cccs1`: “inactive”; for `CCN(CC(=O)Nc1ccc(NC(C)=O)cc1)C(=O)C1CC(=O)N(c2ccc3c(c2)OCCO3)C1` (stereo not given): “inactive”.
Same read-out and setting: the same measure for `CCN(CC(=O)Nc1cc(Cl)ccc1C)C(=O)Cn1c(=O)cnc2ccccc21`: “inactive”.
On the same count and under the same terms, the same measure for `COc1ccccc1NC(=O)c1cc(C2CC2)nc2c1c(C)nn2-c1ccc(C)cc1`: “inactive”; for `Cn1c(=O)c2c(nc(SCC(=O)Nc3ccccc3N3CCCCC3)n2C)n(C)c1=O`: “inactive”.
Take `COc1ccccc1Nc1c2c(nc3ccc(NC(=O)/C=C/c4cc(OC)c(OC)c(OC)c4)cc13)CCCC2`: the Potency was 3.55 µM (active).
Consider `C[C@@H]1CN([C@@H](C)CO)C(=O)c2cc(NS(C)(=O)=O)ccc2O[C@@H](C)CCCCO[C@H]1CN(C)C(=O)Nc1ccc2c(c1)OCO2`, for which the Potency entry is “inactive”.
Take `COc1cccc(/C=C2\SC(=S)N(CCCC(=O)N3CCOCC3)C2=O)c1`: the Potency result was “inactive”.
The same measure, in the same setting: under `Cc1ccc(-c2nc3c(C)cc(Br)cn3c2Cc2ccccc2)cc1` stands “inactive”.
In the case of `c1ccc2cc3c(NCCN4CCOCC4)ccnc3cc2c1`, the Potency was 10 µM (active).
With `O=S1(=O)CCN(C2CCCCCCCCCCC2)CC1`, the Potency result is “inactive”.
Turning to `CCCc1c(C(=O)Nc2ccc(F)cc2)cnn1-c1ccccc1`, the Potency is 10 µM (active).
The same measure, in the same setting: the same measure for `COc1ccccc1C(CNC(=O)c1ccc(C)c(S(=O)(=O)N2CCCCC2)c1)N(C)C` (stereo not given): “inactive”; for `Cc1ccc(N(Cc2ccc(C(=O)Nc3ccccc3C(=O)NCc3ccco3)cc2)S(C)(=O)=O)cc1C`: “inactive”; for `CC(C)(C)c1ccc(S(=O)(=O)NC(=O)C2(C)CCN2C(=O)CC2CC2)cc1` (stereo not given): “inactive”.
Turning to `Cc1cc(C)n2c(NCc3ccccc3)c(CC(C)C)nc2n1`, the Potency result was “inactive”.
The same measure, in the same setting: the same measure for `CCC(c1nc2ccccc2[nH]1)n1c(=O)c(-c2cccs2)nc2ccccc21` (stereo not given): 10 µM (active); for `CCCNC(=O)C1(C)CCN(C(=O)c2ccccc2OC(F)(F)F)C1` (stereo not given): “inactive”; for `CC(=O)Nc1ccc(OCC(O)CN2CCN(c3ccccc3Cl)CC2)cc1` (stereo not given): “inactive”.
Still for that read-out and setting: the same measure for `COc1ccc2sc(-c3ccc(S(C)(=O)=O)cc3)c(-c3ccc(C(N)=O)cc3)c2c1`: “inactive”.
As to `COc1cc(C=O)c(Br)cc1OCC(=O)NCc1ccccc1`, the Potency result is “inactive”.
Same read-out and setting: under `COC(=O)C(Cc1c[nH]c2ccccc12)NC(=O)CCNC(=O)c1ccco1` (stereo not given) stands “inactive”; under `O=S(=O)(CCc1nc2ccccc2o1)c1ccc(Cl)cc1`, “inactive”.
On the same count and under the same terms, under `CN(c1ccccc1)S(=O)(=O)c1cccc(NC(=O)Cc2c(F)cccc2Cl)c1` stands 7.94 µM (active).
